Measurements as given in the supplement of paper PMC6288085.
Where a name gives a salt, the structure may show the parent alone. ± gives the uncertainty stated by the source.

What follows are molecules tested on Caenorhabditis elegans N2 (assay: food intake (mean delta OD600 / animal over 72 h) with 50 uM loxapine co-treatment (OD600 units per animal); higher = more food eaten (less suppression of loxapine-induced hyperphagia)). Conditions: first compound 33 µM, loxapine concentration 50 µM.
Procedure: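 C. elegans N2 adults (FUDR-sterilised, day 1) in 96-well plates fed gamma-irradiated bacteria. Each library drug (MedChemExpress FDA-approved library) at 33 uM was combined with loxapine at 50 uM. Food intake was measured as bacterial clearance: the change in OD600 from day 1 to 72 h, normalised per animal (mean over 14-21 wells of about 10-12 worms). Drugs flagged for bacterial lysis or sickness were excluded by the authors.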
Work on `O=C1CCc2cc(OCCCCc3nnnn3C3CCCCC3)ccc2N1` [cilostazol] + CN1CCN(C2=Nc3ccccc3Oc3ccc(Cl)cc32)CC1 [loxapine] yielded a food intake of 0.0227 ± 0.0031.
In the case of `CC(C(=O)O)c1ccc2c(c1)CC(=O)c1ccccc1S2` (stereo not given) [zaltoprofen] + CN1CCN(C2=Nc3ccccc3Oc3ccc(Cl)cc32)CC1 [loxapine], the food intake is reported as 0.0216 ± 0.0032.
`Cc1ccnc(NS(=O)(=O)c2ccc(N)cc2)n1` [sulfamerazine] + CN1CCN(C2=Nc3ccccc3Oc3ccc(Cl)cc32)CC1 [loxapine] gave a food intake of 0.0224 ± 0.0031.
`Cn1c(=O)c2nc[nH]c2n(C)c1=O` [theophylline] + CN1CCN(C2=Nc3ccccc3Oc3ccc(Cl)cc32)CC1 [loxapine] was tested, and the food intake was 0.00971 ± 0.011.
Work on `O=C1CC2(CCCC2)CC(=O)N1CCCCN1CCN(c2ncccn2)CC1` [buspirone (hydrochloride)] + CN1CCN(C2=Nc3ccccc3Oc3ccc(Cl)cc32)CC1 [loxapine] yielded a food intake of 0.0245 ± 0.0044.
Molecule `Cc1cn([C@@H]2C[C@@H](O)[C@H](CO)O2)c(=O)[nH]c1=O` [telbivudine] + CN1CCN(C2=Nc3ccccc3Oc3ccc(Cl)cc32)CC1 [loxapine] has a food intake of 0.0219 ± 0.0023.
`CCc1nc(N)nc(N)c1-c1ccc(Cl)cc1` [pyrimethamine] + CN1CCN(C2=Nc3ccccc3Oc3ccc(Cl)cc32)CC1 [loxapine] showed a food intake of 0.0221 ± 0.003.
Molecule `c1ccc(C2CN3CCSC3=N2)cc1` (stereo not given) [tetramisole (hydrochloride)] + CN1CCN(C2=Nc3ccccc3Oc3ccc(Cl)cc32)CC1 [loxapine] has a food intake of 0.0209 ± 0.0029.
With `CCc1ccc(CCOc2ccc(CC3SC(=O)NC3=O)cc2)nc1` (stereo not given) [pioglitazone (hydrochloride)] + CN1CCN(C2=Nc3ccccc3Oc3ccc(Cl)cc32)CC1 [loxapine] the food intake was 0.0215 ± 0.0041.
Molecule `O=C(Nc1c(Cl)cncc1Cl)c1ccc(OC(F)F)c(OCC2CC2)c1` [roflumilast] + CN1CCN(C2=Nc3ccccc3Oc3ccc(Cl)cc32)CC1 [loxapine] has a food intake of 0.0214 ± 0.0055.
Molecule `CCOC(=O)C(C)(C)Oc1ccc(Cl)cc1` [clofibrate] + CN1CCN(C2=Nc3ccccc3Oc3ccc(Cl)cc32)CC1 [loxapine] has a food intake of 0.0218 ± 0.0033.
`Cc1ccc(Nc2nccc(N(C)c3ccc4c(C)n(C)nc4c3)n2)cc1S(N)(=O)=O` [pazopanib (hydrochloride)] + CN1CCN(C2=Nc3ccccc3Oc3ccc(Cl)cc32)CC1 [loxapine] gave a food intake of 0.0206 ± 0.0053.
`O=C(c1cc(Cc2n[nH]c(=O)c3ccccc23)ccc1F)N1CCN(C(=O)C2CC2)CC1` [olaparib] + CN1CCN(C2=Nc3ccccc3Oc3ccc(Cl)cc32)CC1 [loxapine] showed a food intake of 0.0205 ± 0.005.
Work on `Clc1ccc(COC(Cn2ccnc2)c2ccc(Cl)cc2Cl)c(Cl)c1` (stereo not given) [miconazole (nitrate)] + CN1CCN(C2=Nc3ccccc3Oc3ccc(Cl)cc32)CC1 [loxapine] yielded a food intake of 0.0169 ± 0.005.
Work on `CC(CCc1ccccc1)NCC(O)c1ccc(O)c(C(N)=O)c1` (stereo not given) [labetalol (hydrochloride)] + CN1CCN(C2=Nc3ccccc3Oc3ccc(Cl)cc32)CC1 [loxapine] yielded a food intake of 0.0213 ± 0.0075.
`CC[C@@H]([C@H](C)O)n1ncn(-c2ccc(N3CCN(c4ccc(OC[C@@H]5CO[C@@](Cn6cncn6)(c6ccc(F)cc6F)C5)cc4)CC3)cc2)c1=O` [Posaconazole] + CN1CCN(C2=Nc3ccccc3Oc3ccc(Cl)cc32)CC1 [loxapine] was tested, and the food intake was 0.023 ± 0.0056.
Molecule `CCOc1ccccc1OCCN[C@H](C)Cc1ccc(OC)c(S(N)(=O)=O)c1` [tamsulosin] + CN1CCN(C2=Nc3ccccc3Oc3ccc(Cl)cc32)CC1 [loxapine] has a food intake of 0.022 ± 0.0032.
In the case of `CC(=O)O[C@H]1Cc2ccccc2N(C(N)=O)c2ccccc21` [eslicarbazepine (acetate)] + CN1CCN(C2=Nc3ccccc3Oc3ccc(Cl)cc32)CC1 [loxapine], the food intake is reported as 0.0232 ± 0.0043.
For `CCOCC(O)COc1ccc(NC(=O)CC[S+](C)C)cc1` (stereo not given) [Suplatast (tosilate)] + CN1CCN(C2=Nc3ccccc3Oc3ccc(Cl)cc32)CC1 [loxapine], the food intake was 0.0232 ± 0.0036.
`O=C(c1ccccc1)c1ccc2n1CCC2C(=O)O` (stereo not given) [ketorolac (romethamine salt)] + CN1CCN(C2=Nc3ccccc3Oc3ccc(Cl)cc32)CC1 [loxapine] gave a food intake of 0.0225 ± 0.0034.
`CC1(C)O[C@@H]2C[C@H]3[C@@H]4CCC5=CC(=O)C=C[C@]5(C)[C@@]4(F)[C@@H](O)C[C@]3(C)[C@]2(C(=O)CO)O1` [triamcinolone (acetonide)] + CN1CCN(C2=Nc3ccccc3Oc3ccc(Cl)cc32)CC1 [loxapine] showed a food intake of 0.0224 ± 0.0033.
`CNC(=O)[C@H](Cc1c[nH]c2ccccc12)NC(=O)[C@@H](CC(=O)NO)CC(C)C` + CN1CCN(C2=Nc3ccccc3Oc3ccc(Cl)cc32)CC1 [loxapine] was tested, and the food intake was 0.0195 ± 0.0054.
`CC(=O)N1CCN(c2ccc(OCC3COC(Cn4ccnc4)(c4ccc(Cl)cc4Cl)O3)cc2)CC1` (stereo not given) [ketoconazole] + CN1CCN(C2=Nc3ccccc3Oc3ccc(Cl)cc32)CC1 [loxapine] was tested, and the food intake was 0.0239 ± 0.0034.
`CC[C@@H](CO)NCCN[C@@H](CC)CO` [ethambutol (dihydrochloride)] + CN1CCN(C2=Nc3ccccc3Oc3ccc(Cl)cc32)CC1 [loxapine] gave a food intake of 0.024 ± 0.0019.
With `CN(C)[C@@H]1C(O)=C(C(N)=O)C(=O)[C@@]2(O)C(O)=C3C(=O)c4c(O)cccc4[C@@](C)(O)[C@H]3C[C@@H]12` [Tetracycline (hydrochloride)] + CN1CCN(C2=Nc3ccccc3Oc3ccc(Cl)cc32)CC1 [loxapine] the food intake was 0.0228 ± 0.0038.
